The values below come from PubChem BioAssay (NCATS).

Each structure is given as a SMILES string. Inconclusive results are not listed. Activity calls are given as the source filed them. Unless noted, calls follow the shape of the dose curve; as a rule, active = well fitted curve in the direction sought with a large enough effect; inconclusive = small, poorly fitted or top-dose-only effect, or another doubt; inactive = no such curve, though single readings can be large; an effect the other way counts as inactive or inconclusive.

A short description of experiment [1]: AP1 Signaling Pathway (AID 357; active = well fitted curve in either direction with a large enough effect, not every such curve was filed as active;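 also: ME-180 reporter cells stimulated with EGF at its EC50 level; % is scaled to controls: 0 for no effect and ±100 for the full control effect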). The conditions noted are these: ME-180 AP-1-bla reporter, EGF-induced, beta-lactamase ratio, 5 h; at 7.69 µM (top of the series) unless noted. A digest of the protocol:
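Beta-lactamase reporter under AP-1 response element, ME-180 background. Stimulus: EC50 EGF. Compound exposure 5 h, 37 °C. Detection: CCF4, 2.5 h RT, 460/530 nm. Values: AC50 from titration.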

Experiment [2] in a line: NFAT Signaling Pathway (AID 444; active = well fitted curve in either direction with a large enough effect, not every such curve was filed as active;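 also: carbachol stimulus at about its EC50 of 1 µM final; % is scaled to controls: 0 for no effect and ±100 for the full control effect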). As to conditions: Jurkat NFAT-bla M1, carbachol, beta-lactamase ratio, 5 h; at 7.69 µM (top of the series) unless noted. A digest of the protocol: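 Read-out: CCF4 FRET ratio (460 nm/530 nm) after 1 h RT dye loading, used for %activity and AC50 from titration series. Cells: Jurkat NFAT-β-lactamase/M1 line, treated with compound plus 1 uM carbachol for 5 h, 37 °C.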

The nature of experiment [3]: Stat Signaling Pathway (AID 446; active = well fitted curve in either direction with a large enough effect, not every such curve was filed as active;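 also: ME-180 cervical cancer cells given 40 pM IL-6 alongside compound; SIE-controlled beta-lactamase reporter measured as 460/530 nm FRET emission ratio; % is scaled to controls: 0 for no effect and ±100 for the full control effect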). The conditions noted are these: ME-180 SIE beta-lactamase reporter, IL-6 stimulated, 5 h; at 7.69 µM (top of the series) unless noted. A digest of the protocol:
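Emission at 460 and 530 nm (excitation 405 nm) reports SIE-controlled beta-lactamase in ME-180 cells. Cells received compound with 40 pM IL-6 for 5 hrs at 37 C; data scaled between 300 pM IL-6 and 125 nM JAK-inhibitor controls.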

Experiment [4] addresses Glucocorticoid receptor (Homo sapiens) (UniProt P04150). As to the kind of experiment: GR-GFP Redistribution (AID 450;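 active = compounds whose dose series gives a full or clear partial fitted curve of increased nuclear translocation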; also: potency is read from the fitted curve at half-maximal effect). The conditions noted are these: U2OS GR-GFP nuclear translocation, laser cytometry, 2 h.
The target is the same in experiment [5]. Kind of experiment: GR-EFC Redistribution (AID 451; calls by dose curve; also: potency is read from the fitted curve at half-maximal effect). The conditions noted are these: CHO-K1 GR-EFC translocation, beta-gal luminescence, 2 h. A digest of the protocol:
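Translocation of GR-ED fusion to nuclear EA restores b-gal, read by luminescence after 1 h room-temperature detection. Engineered CHO-K1 biosensor cells, 1,000/well, exposed 2 h at 37 C to titrations up to 46 uM final.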

Experiment [6] concerns the target Mitogen-activated protein kinase 10 (Mus musculus) (UniProt Q61831). Kind of experiment: JNK3 AlphaScreen Assay (AID 530; active = well fitted curve in either direction with a large enough effect, not every such curve was filed as active;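 also: kinase came from lysate of stimulated human HepG2 cells; signal reports phosphorylation of biotinylated GST-cJun 1-79 at Ser73 with 10 µM ATP; % is scaled to controls: 0 for no effect and ±100 for the full control effect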). In short, it runs like this: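 Kinase buffer: 20 mM Tris-HCl pH 7.6, 10 mM MgCl2, 1 mM DTT, 0.1 mM Na3VO4, 0.01% Tween-20; ATP 10 uM. Substrate biotin-GST-cJun(1-79), enzyme from activated HepG2 lysates. Detection by Ser73 phospho-antibody AlphaScreen.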

Experiment [7] has as its target 3',5'-cyclic-AMP phosphodiesterase 4B (Homo sapiens) (UniProt Q07343). As to the kind of experiment: qHTS Assay for Inhibitors of PDE-IV (AID 607; active = well fitted activation curve with a large enough effect in the main read-out, with a control signal flat, not every such curve was filed as active; also: % of control where 0% means no effect). A digest of the protocol:
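The readout is membrane depolarisation from a cAMP-sensing CNG channel, detected with a potential dye at ex 535/em 590. Cells were HEK293-derived (endogenous PDE-IV) at 1000 cells/well, titrated up to 22.9 uM final.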
Background: Quantitative high-throughput screening tests each substance at several concentrations.

The nature of experiment [8]: qHTS Assay for Lipid Storage Modulators (AID 1519; calls by dose curve). As to conditions: Drosophila S3 cells, BODIPY lipid droplet/cell ratio, laser cytometry, cells loaded with oleic acid; for activity change, negative = inhibition: at 57.5 µM (top of the series). In short, it runs like this:
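Cells seeded at 5,000 per well were treated with compounds over a concentration series and loaded with oleic acid (400 uM, as added). Lipid droplet fluorescence (488 nm excitation, 500-530 nm channel) was read by laser-scanning cytometry and normalized to 20 uM Triacsin C.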

Experiment [9] has as its target Dual specificity protein kinase CLK4 (Homo sapiens) (UniProt Q9HAZ1). Kind of experiment: qHTS Assay for Inhibitors of CDC-like Kinase 4 (ADP-FP Assay) (AID 1795).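 Also: recombinant human CLK4 phosphorylating RS repeat peptide at 1 µM ATP; % is scaled to controls: 0 for no effect and ±100 for the full control effect; nearly all actives have a fitted effect of over 60% in size.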 A digest of the protocol: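 Kinase activity was measured as ADP production using Transcreener orange tracer (4 nM) and ADP antibody (1 ug/mL) fluorescence polarization, with ADP calculated from a calibration curve. The 1 h reaction contained 6.25 nM Clk4, 1 uM ATP and 100 uM RS peptide at pH 7.5 with Mg2+.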

The target in experiment [10] is Ubiquitin carboxyl-terminal hydrolase 1 (Homo sapiens) (UniProt O94782). As to the kind of experiment: Inhibitors of USP1/UAF1: Pilot qHTS (AID 504865).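 Also: rhodamine fluorescence freed from ubiquitin-rhodamine substrate followed over time; top concentration of the series differs between compounds; % is scaled to controls: 0 for no effect and ±100 for the full control effect; nearly all actives have a fitted effect of over 35% in size.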 A digest of the protocol: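 Deubiquitinase activity followed as kinetic rhodamine fluorescence release from 150 nM Ub-Rho. 1 nM USP1/UAF1 with compound, after 15 min room-temperature preincubation, in HEPES pH 7.8 buffer containing TCEP, EDTA, BSA and Tween-20.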

The nature of experiment [11]: Primary qHTS for small molecule stabilizers of the endoplasmic reticulum resident proteome: Secreted ER Calcium Modulated Protein (SERCaMP) assay (AID 1508630). Also: % is scaled to controls: 0 for no effect and ±100 for the full control effect. In short, it runs like this: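 The SH-SY5Y reporter protocol was run at 3 concentrations up to 38.3 uM (primary) or 11 concentrations (follow-up): 16 h compound, 100 nM thapsigargin for 4 h, then extracellular luciferase luminescence.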

The target in experiment [12] is Lysosomal acid glucosylceramidase (Homo sapiens) (UniProt P04062). As to the kind of experiment: Glucocerebrosidase-p2 (AID 348; in the data active = potency below about 10 µM; also: potency is read from the fitted curve at half-maximal effect). As to conditions: purified GBA, blue fluorogenic substrate, 40 min. In short, it runs like this:
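Normal human glucocerebrosidase (0.2 nM) with blue fluorogenic substrate (80 uM final) in citrate/phosphate pH 5.9 with 10mM sodium taurocholate, 0.01% tween-20; 40 min RT, NaOH/glycine stop; fluorescence Ex 365/Em 440; AC50 from a titration from 0.6 nM upwards.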

Experiment [13] concerns the target Cytochrome P450 1A2 (Homo sapiens) (UniProt P05177). As to the kind of experiment: p450-cyp1a2 (AID 410; calls by dose curve; also: potency is read from the fitted curve at half-maximal effect). A digest of the protocol:
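20nM CYP1A2, 100uM Luciferin-ME (=Km), 100mM KPO4; cpd 10 min RT; +NADPH regen, 60 min RT; stop/detect 20 min; luminescence. Normalized to furafylline 57 uM = full inhibition.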

In experiment [14] the target is Cytochrome P450 3A4 (Homo sapiens) (UniProt P08684). Kind of experiment: qHTS Assay for Inhibitors and Substrates of Cytochrome P450 3A4 (AID 884). Also: nearly all actives have a fitted effect of over 50% in size. Also: potency is read from the fitted curve at half-maximal effect. In short, it runs like this: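 Luminescent readout of luciferin produced by CYP3A4 (20 nM) dealkylation of Luciferin-PPXE, 25 uM (its KM). NADPH-driven reaction ran 60 min at RT after 10 min compound preincubation; data scaled to 57 uM ketoconazole as 100% inhibition.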

The nature of experiment [15]: Confirmation and Secondary Assay for Modulators of Hemoglobin Beta Chain Splicing at IVS2 654 locus (AID 910).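 Also: HeLa cells stably carrying EGFP split by mutant beta-globin IVS2-654 intron; per-well total GFP intensity by laser scanning cytometry after 2-day treatment; % of control where 0% means no effect.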 A digest of the protocol: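 Readout: per-well total peak green fluorescence (488 nm ex, 500–520 nm em) from objects 5–250 µm, reflecting correct splicing of an EGFP-654 reporter. Compounds were applied for 2 days at 37 °C to overnight-plated HeLa EGFP-654 cells; controls were DMSO and 500 nM IVS2-654 PNA.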

Experiment [16] is described as follows: Confirmation and Secondary Assay for Modulators of Hemoglobin Beta Chain Splicing at IVS2 705 locus (AID 930).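 Also: HeLa cells stably expressing the EGFP-705 splicing reporter; GFP fluorescence per well restored by corrected splicing of the IVS2-705 intron in EGFP; % of control where 0% means no effect.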 A digest of the protocol: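 Per-well GFP, captured at 1 x 8 µm resolution with 488 nm excitation, served as the read-out for HeLa EGFP-705 cells incubated 2 days with test compound versus DMSO.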
The target in experiment [17] is Cytochrome P450 3A4 (Homo sapiens) (UniProt P08684). As to the kind of experiment: qHTS Assay for Activators of Cytochrome P450 3A4 (AID 885). Also: nearly all actives have a fitted effect of over 65% in size. A digest of the protocol:
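Activators are scored by enhanced luminescence from CYP3A4 conversion of luciferin-PPXE (25uM, equal to KM) to luciferin, after 60 min at RT with an NADPH-regenerating system.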

Experiment [18] is described as follows: qHTS Assay for Identification of Small Molecule Agonists for Hypoxia Response Element Signaling Pathway (AID 914; active = well fitted activation curve with a large enough effect in the signal ratio, with a control signal flat, not every such curve was filed as active; the % refers to the signal ratio; also: % of control where 0% means no effect). The conditions noted are these: ME-180 (cervical carcinoma) HRE-bla reporter, beta-lactamase ratio, CoCl2, 17 h; activation: stronger effect = higher value. In short, it runs like this: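 In Opti-MEM containing 0.5% dialyzed FBS and 10 mM HEPES, ME-180 HRE-bla cells received a compound titration and EC50 CoCl2. They were incubated 17 hours, then CCF4-loaded 2.5 hours at room temperature before ratio reading.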

For experiment [19], the target named is Cytochrome P450 2C19 (Homo sapiens) (UniProt P33261). As to the kind of experiment: qHTS Assay for Inhibitors and Substrates of Cytochrome P450 2C19 (AID 899). Also: % is scaled to controls: 0 for no effect and ±100 for the full control effect; nearly all actives have a fitted effect of over 60% in size. A digest of the protocol: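 Luminescence readout of luciferin formed from 10uM Luciferin-H EGE (KM level) by 5 nM CYP2C19 in 50mM KPO4. 60 min NADPH-driven reaction at 37C after 10 min compound preincubation; data scaled to 57uM ketoconazole inhibition.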

[20] abbreviates: measured here: cell count channel max response.
[21] abbreviates: measured here: lipid channel max response.

Lysosomal acid glucosylceramidase (Homo sapiens), sequence (P04062 whole entry, looked up): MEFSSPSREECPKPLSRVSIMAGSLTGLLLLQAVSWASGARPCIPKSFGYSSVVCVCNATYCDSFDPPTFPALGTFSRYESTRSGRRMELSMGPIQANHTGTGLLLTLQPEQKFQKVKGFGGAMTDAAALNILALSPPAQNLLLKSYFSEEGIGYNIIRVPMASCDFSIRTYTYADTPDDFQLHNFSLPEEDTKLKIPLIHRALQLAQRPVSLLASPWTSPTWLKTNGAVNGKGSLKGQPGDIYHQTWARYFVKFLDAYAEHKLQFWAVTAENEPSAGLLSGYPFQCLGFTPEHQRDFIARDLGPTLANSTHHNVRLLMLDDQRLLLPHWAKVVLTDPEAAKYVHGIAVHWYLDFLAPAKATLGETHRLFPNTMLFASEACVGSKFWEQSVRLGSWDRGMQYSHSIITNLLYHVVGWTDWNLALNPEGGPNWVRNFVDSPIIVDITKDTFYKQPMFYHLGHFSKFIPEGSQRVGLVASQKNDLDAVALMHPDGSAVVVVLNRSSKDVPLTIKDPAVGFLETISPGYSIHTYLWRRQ
Ubiquitin carboxyl-terminal hydrolase 1 (Homo sapiens), sequence (O94782 whole entry, looked up): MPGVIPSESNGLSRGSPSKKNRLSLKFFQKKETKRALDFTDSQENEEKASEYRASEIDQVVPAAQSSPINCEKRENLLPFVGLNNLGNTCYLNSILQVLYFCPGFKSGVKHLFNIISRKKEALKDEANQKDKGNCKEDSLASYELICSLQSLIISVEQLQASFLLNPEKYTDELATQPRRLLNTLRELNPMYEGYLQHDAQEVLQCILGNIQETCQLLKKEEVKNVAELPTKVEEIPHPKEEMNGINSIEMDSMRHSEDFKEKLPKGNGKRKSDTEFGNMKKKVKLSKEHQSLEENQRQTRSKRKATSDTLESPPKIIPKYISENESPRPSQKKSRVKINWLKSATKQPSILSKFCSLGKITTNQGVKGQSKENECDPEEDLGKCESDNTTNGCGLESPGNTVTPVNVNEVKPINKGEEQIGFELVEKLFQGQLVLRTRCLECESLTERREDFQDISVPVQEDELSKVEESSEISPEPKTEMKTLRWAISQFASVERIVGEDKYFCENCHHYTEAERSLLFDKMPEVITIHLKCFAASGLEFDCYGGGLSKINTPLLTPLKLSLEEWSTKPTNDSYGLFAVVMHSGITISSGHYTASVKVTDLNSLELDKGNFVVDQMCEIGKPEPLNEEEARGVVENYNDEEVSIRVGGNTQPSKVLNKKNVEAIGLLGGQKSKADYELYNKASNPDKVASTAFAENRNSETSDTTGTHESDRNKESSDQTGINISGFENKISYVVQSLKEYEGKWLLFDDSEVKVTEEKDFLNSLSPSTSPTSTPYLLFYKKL
Cytochrome P450 3A4 (Homo sapiens), sequence (P08684 whole entry, looked up): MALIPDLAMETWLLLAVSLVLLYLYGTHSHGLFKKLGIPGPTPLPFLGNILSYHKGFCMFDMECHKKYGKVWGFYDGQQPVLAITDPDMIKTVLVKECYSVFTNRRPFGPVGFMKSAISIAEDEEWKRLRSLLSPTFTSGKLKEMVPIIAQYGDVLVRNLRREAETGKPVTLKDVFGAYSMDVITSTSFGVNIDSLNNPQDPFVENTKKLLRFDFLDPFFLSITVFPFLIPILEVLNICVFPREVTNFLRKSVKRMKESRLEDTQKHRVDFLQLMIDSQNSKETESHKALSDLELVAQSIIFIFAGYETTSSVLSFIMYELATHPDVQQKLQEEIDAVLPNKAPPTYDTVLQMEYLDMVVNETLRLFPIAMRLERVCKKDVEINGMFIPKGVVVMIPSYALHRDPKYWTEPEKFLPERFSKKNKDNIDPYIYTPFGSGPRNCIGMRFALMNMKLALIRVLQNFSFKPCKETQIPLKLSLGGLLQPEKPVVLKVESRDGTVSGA
Cytochrome P450 1A2 (Homo sapiens), sequence (P05177 whole entry, looked up): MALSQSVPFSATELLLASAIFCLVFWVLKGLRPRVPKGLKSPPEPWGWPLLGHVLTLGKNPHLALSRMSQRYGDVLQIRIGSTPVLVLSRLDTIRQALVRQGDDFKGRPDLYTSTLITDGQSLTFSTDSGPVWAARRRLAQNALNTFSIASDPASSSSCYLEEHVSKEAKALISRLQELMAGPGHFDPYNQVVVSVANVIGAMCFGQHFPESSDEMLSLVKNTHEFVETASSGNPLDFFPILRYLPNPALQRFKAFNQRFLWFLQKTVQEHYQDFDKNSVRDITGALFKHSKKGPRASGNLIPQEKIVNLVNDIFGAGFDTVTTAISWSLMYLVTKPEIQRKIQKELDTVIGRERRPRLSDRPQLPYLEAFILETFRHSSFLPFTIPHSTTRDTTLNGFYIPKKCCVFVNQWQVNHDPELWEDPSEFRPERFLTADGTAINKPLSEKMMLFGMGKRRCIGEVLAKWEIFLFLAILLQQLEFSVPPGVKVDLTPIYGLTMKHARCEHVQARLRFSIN
Glucocorticoid receptor (Homo sapiens), sequence (P04150 whole entry, looked up): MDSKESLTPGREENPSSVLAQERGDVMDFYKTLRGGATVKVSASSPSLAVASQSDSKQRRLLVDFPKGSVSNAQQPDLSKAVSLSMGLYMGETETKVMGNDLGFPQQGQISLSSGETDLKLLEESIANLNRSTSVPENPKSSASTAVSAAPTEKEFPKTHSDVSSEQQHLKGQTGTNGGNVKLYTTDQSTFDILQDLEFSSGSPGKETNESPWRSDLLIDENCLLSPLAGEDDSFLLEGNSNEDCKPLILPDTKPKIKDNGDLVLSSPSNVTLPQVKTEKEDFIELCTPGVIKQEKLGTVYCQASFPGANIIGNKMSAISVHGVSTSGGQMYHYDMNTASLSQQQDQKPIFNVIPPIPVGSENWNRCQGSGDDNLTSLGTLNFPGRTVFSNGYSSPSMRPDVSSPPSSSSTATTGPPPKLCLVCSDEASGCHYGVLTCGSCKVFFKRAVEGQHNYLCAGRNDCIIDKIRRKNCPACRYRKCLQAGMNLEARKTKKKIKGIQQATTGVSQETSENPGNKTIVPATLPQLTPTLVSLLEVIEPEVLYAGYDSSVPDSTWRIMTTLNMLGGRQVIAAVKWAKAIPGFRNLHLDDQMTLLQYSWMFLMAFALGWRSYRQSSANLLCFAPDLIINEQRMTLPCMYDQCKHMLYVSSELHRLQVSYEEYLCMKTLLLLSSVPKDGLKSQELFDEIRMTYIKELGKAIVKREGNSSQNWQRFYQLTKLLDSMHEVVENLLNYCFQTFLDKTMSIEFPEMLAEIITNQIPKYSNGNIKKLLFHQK
3',5'-cyclic-AMP phosphodiesterase 4B (Homo sapiens), sequence (Q07343 whole entry, looked up): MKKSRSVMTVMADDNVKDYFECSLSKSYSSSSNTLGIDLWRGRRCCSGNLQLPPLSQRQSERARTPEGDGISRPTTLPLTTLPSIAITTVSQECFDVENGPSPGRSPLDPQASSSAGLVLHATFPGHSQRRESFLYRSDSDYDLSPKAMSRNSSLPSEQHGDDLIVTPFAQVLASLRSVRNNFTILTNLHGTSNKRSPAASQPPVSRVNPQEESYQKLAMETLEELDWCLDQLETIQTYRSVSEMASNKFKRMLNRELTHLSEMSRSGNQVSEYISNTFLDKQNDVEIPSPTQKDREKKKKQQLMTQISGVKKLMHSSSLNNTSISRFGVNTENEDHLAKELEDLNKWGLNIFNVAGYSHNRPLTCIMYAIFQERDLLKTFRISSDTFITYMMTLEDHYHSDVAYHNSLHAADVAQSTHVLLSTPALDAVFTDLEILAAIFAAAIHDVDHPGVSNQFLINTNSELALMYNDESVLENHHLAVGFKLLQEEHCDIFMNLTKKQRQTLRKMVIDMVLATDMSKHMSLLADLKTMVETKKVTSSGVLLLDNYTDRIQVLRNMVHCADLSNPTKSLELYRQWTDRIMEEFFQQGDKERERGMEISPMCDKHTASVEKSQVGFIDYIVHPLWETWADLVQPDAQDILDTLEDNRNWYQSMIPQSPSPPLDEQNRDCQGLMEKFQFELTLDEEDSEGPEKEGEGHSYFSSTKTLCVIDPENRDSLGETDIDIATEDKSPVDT
Dual specificity protein kinase CLK4 (Homo sapiens), sequence (Q9HAZ1 whole entry, looked up): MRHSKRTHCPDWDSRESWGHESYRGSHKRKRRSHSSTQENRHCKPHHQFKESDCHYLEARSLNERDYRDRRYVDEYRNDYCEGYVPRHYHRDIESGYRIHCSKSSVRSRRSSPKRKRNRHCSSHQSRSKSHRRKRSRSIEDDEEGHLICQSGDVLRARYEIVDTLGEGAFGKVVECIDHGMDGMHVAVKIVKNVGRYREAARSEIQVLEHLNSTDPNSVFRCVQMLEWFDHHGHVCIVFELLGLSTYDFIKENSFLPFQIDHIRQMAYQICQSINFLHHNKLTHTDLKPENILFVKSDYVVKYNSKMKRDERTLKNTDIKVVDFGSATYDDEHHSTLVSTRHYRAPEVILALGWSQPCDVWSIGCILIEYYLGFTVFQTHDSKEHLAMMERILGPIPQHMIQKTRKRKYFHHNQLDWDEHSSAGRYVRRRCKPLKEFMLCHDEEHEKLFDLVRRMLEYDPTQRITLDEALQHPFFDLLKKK
Cytochrome P450 2C19 (Homo sapiens), sequence (P33261 whole entry, looked up): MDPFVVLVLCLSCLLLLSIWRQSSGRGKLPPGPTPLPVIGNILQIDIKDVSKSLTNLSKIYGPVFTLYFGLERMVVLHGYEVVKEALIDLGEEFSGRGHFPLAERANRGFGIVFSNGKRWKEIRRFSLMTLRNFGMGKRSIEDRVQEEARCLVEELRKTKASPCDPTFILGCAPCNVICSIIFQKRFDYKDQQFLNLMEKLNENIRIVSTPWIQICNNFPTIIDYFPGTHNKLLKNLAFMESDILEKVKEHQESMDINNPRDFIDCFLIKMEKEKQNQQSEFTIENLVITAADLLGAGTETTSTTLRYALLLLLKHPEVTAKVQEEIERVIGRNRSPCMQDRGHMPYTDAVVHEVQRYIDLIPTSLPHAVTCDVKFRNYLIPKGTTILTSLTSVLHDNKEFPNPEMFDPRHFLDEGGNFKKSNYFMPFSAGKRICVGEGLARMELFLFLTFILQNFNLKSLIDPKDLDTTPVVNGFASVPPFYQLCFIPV

As for `COc1ncc2nc(-c3ccc(F)cc3)c(=O)n(-c3ccccc3)c2n1`, the activity change, negative = inhibition in experiment [1] was -5.39% (inactive); in experiment [2], -7.66% (inactive); in experiment [8], 2.16% (inactive). Also, the activity, negative = inhibition in experiment [3] is -2.33% (inactive). For the same molecule, the Potency in experiment [4] is > 9.22 µM (inactive); in [5], > 46 µM (inactive). Besides, the outcome in experiment [6] was inactive. Moreover, the Potency entry in [7], in experiment [9], in experiment [10] and in [11] was “inactive” each time. The max response is -0.95% in experiment [8] (setting [20]) and -1.99% in experiment [8] (setting [21]).

Turning to `CN(C)c1ccnc(-c2ccccc2C(F)(F)F)n1`, the Potency in experiment [12] was > 11.4 µM (inactive); in experiment [13], 7.94 µM (active); in experiment [4], > 46 µM (inactive); in experiment [5], > 46 µM (inactive). The activity change, negative = inhibition in [1] was 24.2% (inactive); in experiment [2] it was 6.88% (inactive); in [8], 5.14% (inactive). Further, the activity, negative = inhibition in [3] is 1.29% (inactive). The molecule was called inactive in experiment [6], in [15] and in [16]. The Potency entry in experiment [7], in experiment [14], in experiment [10] and in experiment [11] was “inactive” each time. The max response in [8] (setting [20]) was found to be 11.7%; in experiment [8] (setting [21]) it was 18.9%.

On to `CN(C)C(=O)c1ccc(-c2cncnc2NCCc2cnc[nH]2)cc1`, for which the Potency in experiment [12] was > 11.4 µM (inactive); in [4], > 46 µM (inactive); in [14], 6.31 µM (active). Moreover, the activity change, negative = inhibition in [1] was -9.74% (inactive); in [2], 18.2% (inactive); in experiment [8], 3.4% (inactive). Also, the activity, negative = inhibition in experiment [3] was -26.8% (inactive). For the same molecule, the call in [6] was inactive. The Potency entry in experiment [7], in experiment [17], in experiment [9] and in experiment [11] was “inactive” throughout. Further, the max response in experiment [8] (setting [20]) was determined as 29.1%; in experiment [8] (setting [21]), 30.3%.

As to `CNc1ncncc1-c1ccccc1OC`, the Potency in experiment [12] was > 11.4 µM (inactive); in experiment [13] it was 1.58 µM (active); in experiment [4], > 46 µM (inactive); in [5] it was > 46 µM (inactive). Further, the activity change, negative = inhibition in [1] is -10.6% (inactive); in experiment [2], 8.73% (inactive); in experiment [8], 5.61% (inactive). Further, the activity, negative = inhibition in experiment [3] was 6.99% (inactive). In addition, the result in [6], in experiment [15] and in experiment [16] was inactive. The Potency entry in experiment [7], in experiment [17], in [10] and in experiment [11] was “inactive” in each case. Besides, the activation in experiment [18] was 5.66% (inactive). The max response in [8] (setting [20]) was 8.32%; in experiment [8] (setting [21]) it was 13.5%.

Turning to `CNc1ccnc(-c2c(C)noc2C)n1`, the Potency in experiment [12] was > 11.4 µM (inactive); in experiment [13], 1.26 µM (active); in experiment [4] it was > 46 µM (inactive); in [5], > 46 µM (inactive). For the same molecule, the figures for the activity change, negative = inhibition in experiment [1], in experiment [2] and in [8] were 2.46% (inactive), 1.59% (inactive) and 4.8% (inactive), respectively. Further, the activity, negative = inhibition in [3] is 12.4% (inactive). Moreover, the call in [6], in experiment [15] and in experiment [16] was inactive. Moreover, the Potency entry in experiment [7], in [17], in experiment [19], in experiment [10] and in experiment [11] was “inactive” in each case. Besides, in [18], the activation was 11.5% (inactive). The max response in experiment [8] (setting [20]) is -12.7%; in experiment [8] (setting [21]), -8.12%.
